In the library only some 2.3% were active in any assay of this set; here they are far more common.
H9c2 protect: myocardial damage modulation in H9c2 cells. H9c2 cardiomyocytes, H2O2 injury protection, ATPLite, 2 h. protection from H2O2 cell death, % at 20 µM. hit rate 0.63% among 360,000. AID 588492;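 active = compounds giving at least 50% protection of heart cells from peroxide-induced death in the single-dose screen, raw or plate-pattern-corrected value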;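 also: 0% = DMSO wells with peroxide and 100% = DMSO wells without peroxide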
m-calpain inh: calpain II (pig) inhibition | purified calpain II, fluorogenic peptide substrate, 30 min | inhibition, % at 16 µM | hit rate 0.37% among 220,000 | AID 1236;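 active = inhibition above about 50%, limit read from the data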
aDG glyco up: alpha-DG glycosylation activation; Pro5-aDG cells, alpha-DG glycosylation AlphaScreen (IIH6); 0% Pro5, 100% B10-LARGE cell signal; hit rate 0.22% among 360,000; activation, % at 10 µM;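 active = activation of at least 8% versus controls, or a plate z-score of at least 8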;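 also: Pro5 are CHO cells carrying HIG-tagged alpha-DG that lacks glycosylation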
FAS TE block: blocks the thioesterase domain of human fatty acid synthase. inhibition, % at 15 µM. recombinant FAS-TE, OMFH fluorogenic substrate, fluorescence endpoint. hit rate 0.67% among 360,000. P49327;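 active = compounds whose normalised, plate-corrected inhibition of enzyme fluorescence in the single-dose primary screen is 50% or more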;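 also: 0% = DMSO with enzyme and 100% = substrate without enzyme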
TAG inh: reduces triacylglycerol accumulation in H9c2 cells | Nile Red lipid (TAG) fluorescence; cells loaded with 200 µM oleic acid | inhibition, % at 12.5 µM | hit rate 0.66% among 230,000;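 active = pattern-corrected inhibition of lipid staining of at least 50% with the nuclear-stain viability signal not falling by more than 50%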;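 also: 0% = DMSO wells and 100% = triacsin C control wells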
MIN6 prolif: induces beta-cell replication in MIN6 cells | proliferation, % at 10 µM | AID 2380 | MIN6 cells proliferation, ATPlite luminescence, 48 h; cells starved in 0.2% serum; 100% = growth in 10% serum | hit rate 0.29% among 330,000;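 active = compounds whose signal lies at least 3.5 SD above the mean of all wells on their plate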;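 also: 0% = DMSO-treated cells in low-serum medium and 100% = 10% serum control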
FAS-TE conf: confirmation of human fatty acid synthase thioesterase inhibitors; AID 624325; inhibition, % at 15 µM; recombinant FAS-TE, OMFH fluorogenic substrate, fluorescence; shares compounds with FAS TE block; hit rate 45% among 2,300;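 active = compounds inhibiting the enzyme by at least 50% at 15 µM in any one of the replicates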;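 also: 0% = enzyme with DMSO only and 100% = wells lacking enzyme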
An asterisk follows results filed as active.

For Cc1cc(-c2ccc(S(=O)(=O)NCc3ccc(Cl)cc3)cc2)on1 the results were H9c2 protect -6, aDG glyco up 0, FAS TE block 0 and TAG inh -5.
`Cc1ccc(C)c(S(=O)(=O)Nc2ccc(C(=O)N3CCOCC3)cc2)c1` gave H9c2 protect 1, aDG glyco up 0, FAS TE block -3 and TAG inh -3.
Screening O=C(N/C(=C/C=C\c1ccccc1)C(=O)N1CCOCC1)c1ccc(Br)cc1 returned H9c2 protect 10, m-calpain inh 18, aDG glyco up 0, FAS TE block 65*, TAG inh 13, MIN6 prolif 2 and FAS-TE conf 61*.
Cc1ccnc(NS(=O)(=O)c2ccc(NC(=O)c3cccc(Cl)c3)cc2)n1 was read as H9c2 protect 5, aDG glyco up 0, FAS TE block -5 and TAG inh 9.
`O=C(NCCCCc1ccccc1)c1cccc([N+](=O)[O-])c1` gave H9c2 protect -2, m-calpain inh -12, aDG glyco up 1, FAS TE block 54*, TAG inh -11, MIN6 prolif -3 and FAS-TE conf 65*.
For O=C(COC(=O)C1CC2CCCC(C1)C2=O)Nc1ccc(Cl)cn1 (centres undefined) the results were H9c2 protect 7, aDG glyco up 0, FAS TE block -4, TAG inh 9 and MIN6 prolif 2.
O=C(COC(=O)c1cc([N+](=O)[O-])ccc1Cl)NCCc1ccccc1 was read as H9c2 protect 8, aDG glyco up 0, FAS TE block 76*, TAG inh -19, MIN6 prolif 0 and FAS-TE conf 83*.
For COC(=O)[C@H](C)N(Cc1ccc(Cl)c(Cl)c1)S(=O)(=O)CCN1CCN(c2ccccc2)CC1 the results were H9c2 protect -15, aDG glyco up 0, FAS TE block 27 and TAG inh 2.
C/C(=N\Nc1ccc(Cl)c(C(=O)O)c1)c1ccc2c(c1)OCO2 was read as H9c2 protect 0, m-calpain inh -22, aDG glyco up 0, FAS TE block -4, TAG inh -14 and MIN6 prolif -3.
For Cc1nc2scc(-c3ccccc3)c2c(=O)o1 the results were H9c2 protect 0, m-calpain inh -12, aDG glyco up 0, FAS TE block 51*, TAG inh 3, MIN6 prolif -2 and FAS-TE conf 73*.
For N/C(=N\c1nc2c(c(=O)[nH]1)CCCC2)Nc1ccccc1Sc1ccccc1 the results were H9c2 protect -4, m-calpain inh -62, aDG glyco up 0, FAS TE block 51*, MIN6 prolif -4 and FAS-TE conf 13.
COc1ccc(S(=O)(=O)N(C)C)cc1NC(=O)c1ccc2c(c1)NC(=O)C(C)S2 (centres undefined) was read as H9c2 protect 10, aDG glyco up 0, FAS TE block 1, TAG inh 3 and MIN6 prolif 3.
For Cc1csc2c(=O)sc(NC(=O)c3ccc(F)cc3Cl)nc12 the results were H9c2 protect -6, m-calpain inh -30, aDG glyco up 0, FAS TE block 84*, TAG inh 4, MIN6 prolif -1 and FAS-TE conf 4.
Screening O=C(c1ccccc1)n1ccc(-c2cnc(-c3ccccc3)s2)n1 returned H9c2 protect -21, m-calpain inh -213, aDG glyco up 0, FAS TE block 36, TAG inh 3 and MIN6 prolif -1.
For CC1(c2ccccc2)CC(C)(C)n2c(O)c(C3=NC(=S)NC3=O)c3cccc1c32 (centres undefined) the results were H9c2 protect 7, m-calpain inh -3, aDG glyco up 0, FAS TE block 0, TAG inh -6 and MIN6 prolif -6.
`CCOC(=O)N1CCN(C(=O)CCCn2nnnc2CN2CCC(C)CC2)CC1` gave H9c2 protect -4, aDG glyco up 0, FAS TE block -5 and MIN6 prolif -3.
Screening CCc1ccc(C(=O)COC(=O)c2cc([N+](=O)[O-])ccc2N2CCOCC2)cc1 returned H9c2 protect -2, aDG glyco up 0, FAS TE block 80*, TAG inh 2, MIN6 prolif 0 and FAS-TE conf 80*.
For Cc1cc(/C=N/n2cnnc2)c(C)n1-c1ccc(OCc2ccc(Cl)cc2)cc1 the results were H9c2 protect -34, m-calpain inh -18, aDG glyco up 5, FAS TE block -11, TAG inh -23 and MIN6 prolif -4.
O=S(=O)(/N=C(/Nc1cccc2ccccc12)c1ccccc1)c1ccc(F)cc1 was read as H9c2 protect -6, aDG glyco up 0, FAS TE block 10 and MIN6 prolif -1.
Cc1cccc(C(=O)NNC(=O)c2ccc(S(=O)(=O)N3CCOCC3)cc2)c1 was read as H9c2 protect -2, aDG glyco up 0, FAS TE block -8 and MIN6 prolif 0.
Cc1cc(C)n(CC(=O)N2CCCC(N3CCN(c4ccc(F)cc4)CC3)C2)n1 (centres undefined) was read as H9c2 protect 0, aDG glyco up 0, FAS TE block -6, TAG inh -18 and MIN6 prolif -1.
Screening O=C(O)Cn1ccc2cc(S(=O)(=O)N3CCCCCC3)ccc21 returned H9c2 protect 0, aDG glyco up 0, FAS TE block -5 and MIN6 prolif -1.
Screening O=C(CN(C(=O)c1ccc(Cl)cc1)C1CCCCC1)Nc1ccc(Cl)c([N+](=O)[O-])c1 returned H9c2 protect -25, m-calpain inh 9, aDG glyco up 3, FAS TE block 76*, MIN6 prolif -4 and FAS-TE conf 12.
For CC(=O)C(N=Nc1ccccc1)(Sc1nnc(-c2ccccc2)n1-c1ccccc1)C(=O)Nc1ccccc1 (centres undefined) the results were H9c2 protect -5, m-calpain inh -70, aDG glyco up -1, FAS TE block 79*, MIN6 prolif -1 and FAS-TE conf 17.
CC(C)c1ccc(S(=O)(=O)c2nnn3c2nc(NCC2CCCO2)c2ccccc23)cc1 (centres undefined) was read as H9c2 protect 1, aDG glyco up 0, FAS TE block 74*, MIN6 prolif -4 and FAS-TE conf 80*.
Screening CCCCCC(=O)OCc1ccc(C2=CC(=O)CC(C)(C)C2=O)cc1 returned H9c2 protect 5, aDG glyco up 0, FAS TE block 64*, TAG inh -1 and FAS-TE conf 56*.
